Data from PubChem BioAssay AID1159580 (chemical genetic matrix, 2015).
Where “and” joins values, the source holds several entries; their conditions need not be identical. Identical values can stand only once. Among all 5,500 compounds or so, about 2,000 (36%) were called active. Another 18% or so got no clear call; they are omitted. Rule as the data show it: active = normalized growth mostly below about 0.91 (no sharp cut-off); inconclusive = no clear call, values can overlap the other calls; inactive = mostly above about 0.92. This is one part of the list.

Assay: chemical genetic growth profiling, strain panel (AID 1159580);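 also: tested at 20 µM; growth read once vehicle control cultures reached saturation at 30 °C; 1 = growth at the plate median or of vehicle wells; lower values mean less growth of the strain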
Conditions: S. cerevisiae deletion strains, growth OD

Measured: normalized growth

NC[C@H](O)c1ccc(O)c(O)c1
inactive: locus YAL013W, strain DEP1, hits give low values 1.01 | locus YAL021C, strain ccr4, hits give low values 0.984 | locus YAL026C, strain drs2, hits give low values 0.99 | locus YAL030W, strain snc1, hits give low values 1.01 | locus YBL061C, strain skt5, hits give low values 1.01 | locus YBR009C, strain hhf1, hits give low values 1.01 | locus YBR021W, strain FUR4, hits give low values 1.01 | locus YBR023C, strain chs3, hits give low values 1.02 | locus YBR171W, strain sec66, hits give low values 0.996 | locus YBR229C, strain ROT2, hits give low values 1.01 | locus YBR231C, strain swc5, hits give low values 0.984 | locus YBR279W, strain paf1, hits give low values 1.02 | locus YCL011C, strain gbp2, hits give low values 0.999 | locus YCL016C, strain dcc1, hits give low values 1.02 | locus YCL029C, strain bik1, hits give low values 1.01 | locus YCL061C, strain MRC1, hits give low values 1.01 | locus YCL069W, strain vba3, hits give low values 0.991 | locus YCR088W, strain abp1, hits give low values 1.01 | locus YDL005C, strain med2, hits give low values 1 | locus YDL035C, strain GPR1, hits give low values 1.01 | locus YDL040C, strain nat1, hits give low values 1.01 | locus YDL074C, strain BRE1, hits give low values 0.986 | locus YDL101C, strain DUN1, hits give low values 1.01 | locus YDL134C, strain PPH21, hits give low values 1.02 | locus YDL185W, strain tfp1, hits give low values 1.01 | locus YDL192W, strain arf1, hits give low values 1.01 | locus YDR001C, strain nth1, hits give low values 1 | locus YDR069C, strain doa4, hits give low values 0.981 | locus YDR101C, strain arx1, hits give low values 1 | locus YDR137W, strain rgp1, hits give low values 1.06 | locus YDR150W, strain NUM1, hits give low values 1 | locus YDR159W, strain sac3, hits give low values 1.01 | locus YDR162C, strain NBP2, hits give low values 1 | locus YDR195W, strain ref2 1.01 | locus YDR297W, strain sur2, hits give low values 1.01 | locus YDR318W, strain mcm21, hits give low values 1.03 | locus YDR334W, strain swr1, hits give low values 0.984 | locus YDR335W, strain msn5, hits give low values 0.999 | locus YDR388W, hits give low values 1.02 | locus YDR392W, strain spt3, hits give low values 0.987 | locus YDR502C, strain sam2, hits give low values 1.02 | locus YEL003W, strain gim4, hits give low values 0.986 | locus YEL037C, strain rad23, hits give low values 0.986 | locus YEL061C, strain CIN8 (second series), hits give low values 0.985 | locus YEL061C, strain CIN8, hits give low values 1.01 | locus YER015W, strain faa2, hits give low values 0.99 | locus YER016W, strain bim1, hits give low values 1 | locus YER110C, hits give low values 1.02 | locus YER111C, strain swi4, hits give low values 0.98 | locus YER155C, strain BEM2 (second series), hits give low values 1 | locus YER155C, strain BEM2, hits give low values 1.02 | locus YER167W, strain BCK2, hits give low values 1.02 | locus YFR010W, strain ubp6, hits give low values 0.953 | locus YGL078C, strain dbp3, hits give low values 1.01 | locus YGL086W, strain mad1, hits give low values 0.991 | locus YGL167C, strain pmr1, hits give low values 1 | locus YGL173C, strain kem1, hits give low values 0.999 | locus YGL227W, strain vid30, hits give low values 1 | locus YGL240W, strain doc1, hits give low values 1.03 | locus YGL248W, strain PDE1, hits give low values 1.01 | locus YGL253W, strain hxk2, hits give low values 0.994 | locus YGR135W, strain pre9, hits give low values 0.998 | locus YGR252W, strain gcn5, hits give low values 0.958 | locus YHR013C, strain ard1, hits give low values 1 | locus YHR027C, strain rpn1, hits give low values 1 | locus YHR030C, strain SLT2, hits give low values 1.01 and 0.962 | locus YHR079C, strain IRE1 (second series), hits give low values 1.02 | locus YHR079C, strain IRE1, hits give low values 0.953 | locus YHR094C, strain hxt1, hits give low values 1.03 | locus YHR129C, strain ARP1, hits give low values 0.999 | locus YHR142W, strain chs7, hits give low values 0.978 | locus YHR200W, strain rpn10, hits give low values 1.02 | locus YIL066C, strain RNR3, hits give low values 1.01 | locus YIL073C, strain SPO22, hits give low values 1.03 | locus YIL125W, strain kgd1, hits give low values 1.01 | locus YIR030C, strain dcg1, hits give low values 1.02 | locus YJL092W, strain hpr5, hits give low values 1 | locus YJL095W, strain BCK1 (second series), hits give low values 1.01 | locus YJL095W, strain BCK1, hits give low values 0.994 and 0.971 | locus YJL115W, strain asf1, hits give low values 1 | locus YJL129C, strain trk1, hits give low values 0.952 | locus YJL134W, strain LCB3, hits give low values 1.01 | locus YJL154C, strain vps35, hits give low values 1 | locus YJL164C, strain tpk1, hits give low values 1.01 | locus YJL166W, strain qcr8, hits give low values 1.02 | locus YJL168C, strain set2, hits give low values 1.02 | locus YJL187C, strain SWE1 (second series), hits give low values 1.01 | locus YJL187C, strain SWE1, hits give low values 0.999 | locus YJR043C, strain POL32, hits give low values 1.02
